From PubChem
This excerpt belongs to a sample that is enriched for hits.
Tgondii IFNg: T. gondii growth inhibition with IFN-gamma, primary screen, cell-based | Toxoplasma gondii growth in IFN-gamma-treated host cells; stronger effect = lower value | activity change, negative = inhibition, % (no concentration beside the values) | 69,000 tested, 3.8% active; in the data active = activity change below about -70%, passing the limit was not always enough;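 note: host cells are HeLa cells infected with Toxoplasma gondii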
Hits are given with their value.

`c1ccc2c(c1)nc1c2ccc2[nH]onc21` gave Tgondii IFNg inactive.
`O=C(Nc1ccc2c(c1)CS(=O)(=O)C2)c1cccs1` gave Tgondii IFNg inactive.
Screening N#Cc1ccccc1-c1ccccc1C#N returned Tgondii IFNg inactive.
CN1CCN(Cc2cnn(C)c2C2CC2)CC12CCN(C(=O)C1CC1)CC2 was read as Tgondii IFNg inactive.
`CC1CCN(c2ncnc3c2cnn3CC(=O)Nc2cccc(C(F)(F)F)c2)CC1` gave Tgondii IFNg -72.5.
Screening CCn1nnc2c1CCN(C(=O)c1ccc3c(c1)OCO3)C2COC (centres undefined) returned Tgondii IFNg inactive.
Screening COc1ccc(C(=O)NCCc2sc(-c3ccc(F)cc3)nc2C)c(OC)c1 returned Tgondii IFNg -86.9.
Cc1cc(COc2ccccc2)oc1C(=O)N1CCC(n2ccnc2)C1 (centres undefined) was read as Tgondii IFNg inactive.
`CC(C)(O)C#Cc1ccc([C@@H]2[C@@H](CO)N3CCCCN(S(C)(=O)=O)C[C@H]23)cc1` gave Tgondii IFNg inactive.
For COc1ccc(-c2noc(COc3cccnc3C)n2)c(OC)c1OC the results were Tgondii IFNg inactive.
Cc1occc1C(=O)N1C[C@H]2CC[C@@]3(N=C(c4ccccc4)NC3=O)[C@H]2C1 was read as Tgondii IFNg inactive.
For CC1(C)Oc2ccc3ccc(=O)oc3c2C(N2CCCCC2)C1O (centres undefined) the results were Tgondii IFNg inactive.
Screening CN(C(=O)CC1C(=O)NCCN1Cc1ccoc1)C1CCOCC1 (centres undefined) returned Tgondii IFNg inactive.
Screening CN(Cc1ccccc1)c1ncccc1CNC(=O)[C@H]1CCCN1 returned Tgondii IFNg inactive.
Screening C[C@H](CO)N1C[C@H](C)[C@@H](CN(C)C(=O)Nc2cccc(F)c2)Oc2cc(C#CC3(O)CCCC3)ccc2S1(=O)=O returned Tgondii IFNg -93.
CN1C(=O)c2cc(NC(=O)C3CCOCC3)ccc2OC[C@@H]2O[C@@H](CC(=O)NCCc3ccncc3)CC[C@H]21 was read as Tgondii IFNg inactive.
`N#CCNC(=O)c1ccc(-c2ccnc(Nc3ccc(N4CCOCC4)cc3)n2)cc1` gave Tgondii IFNg -80.
CN(C)Cc1ccc(C2CCCN2C(=O)Cc2ccccn2)cc1 (centres undefined) was read as Tgondii IFNg inactive.
Screening Clc1cccc(CSc2nc(NCCc3ccccc3)c3ccccc3n2)c1 returned Tgondii IFNg inactive.
Cc1cc(S(=O)(=O)Nc2ccc3c(c2)CCC(=O)N3CC(C)C)ccc1F was read as Tgondii IFNg -97.
Screening C[C@@H](Cn1nnc2ccccc21)NC(=O)c1ccc2c(c1)OCO2 returned Tgondii IFNg inactive.
Screening CCSc1nc(CC(=O)NC(C)c2ncn[nH]2)cs1 (centres undefined) returned Tgondii IFNg inactive.
CCCC(=O)Oc1ccc2[nH]c(C(=O)c3cc4ccccc4[nH]3)cc2c1 was read as Tgondii IFNg inactive.
Clc1ccc(SCc2csc(-c3ccsc3)n2)cc1 was read as Tgondii IFNg inactive.
Screening Cn1cc(C(=O)NCc2cn3c(n2)CN(Cc2ccoc2)CC3)cn1 returned Tgondii IFNg inactive.
For COc1cccc(-n2cc(CN(C)Cc3cc(F)ccc3F)cn2)c1 the results were Tgondii IFNg inactive.
For N#Cc1ccc(OCc2ccc(C(F)(F)F)cc2)cc1 the results were Tgondii IFNg -81.3.
Cc1oc(-c2ccc(OC(C)C)cc2)nc1Cn1nnc(C(=O)Nc2cccc(Cl)c2C)c1C was read as Tgondii IFNg -118.
For CN(Cc1cc(C(C)(C)C)n[nH]1)Cc1cccc2c1OCO2 the results were Tgondii IFNg inactive.
CCS(=O)(=O)N1[C@H](CO)[C@@H](c2ccc(-c3cccc(F)c3)cc2)[C@@H]1C#N was read as Tgondii IFNg inactive.
`O=C(c1ccccc1)N1CCC(NCc2cnn(-c3cccc(F)c3)c2)CC1` gave Tgondii IFNg inactive.
O=c1[nH]nc(CSc2ccccn2)c2ccccc12 was read as Tgondii IFNg inactive.
CCOC(=O)C1CCCN(C(=O)c2nc(-c3ccc(Cl)cc3)n3c2CCCCC3)C1 (centres undefined) was read as Tgondii IFNg inactive.
Cc1cc(F)ccc1NC(=O)Cn1ncc2c(N3CCN(c4ccccc4)CC3)ncnc21 was read as Tgondii IFNg inactive.
`O=C(/C=C\n1cnc(-c2cc(C(F)(F)F)cc(C(F)(F)F)c2)n1)N1CC(F)(F)C1` gave Tgondii IFNg -80.
For O=C(c1cc(C(F)(F)F)cc(C(F)(F)F)c1)N1CC=CCC1 the results were Tgondii IFNg inactive.
For COc1ccc(CNCCCSc2ncccn2)cc1 the results were Tgondii IFNg inactive.
`Cc1cccc2c(-c3ccc(Cl)c(C(N)=O)c3)c[nH]c12` gave Tgondii IFNg inactive.
O=S(=O)(Cc1ccccc1)Nc1ccc(S(=O)(=O)N2CCCCC2)cc1 was read as Tgondii IFNg inactive.
Screening CCOc1ccccc1-c1ccccc1NC(=O)c1ccc(-n2nc(C)cc2C)cc1 returned Tgondii IFNg -101.
For CC(C)c1ccc(NC(=O)CN2C(=O)CCc3cc(S(=O)(=O)N4CCCCC4C)ccc32)cc1 (centres undefined) the results were Tgondii IFNg -75.0.
Screening COc1ccc(N(C)C(=O)c2nc(-c3cccc(F)c3)n3c2CCCCC3)c(OC)c1 returned Tgondii IFNg inactive.
For CCC(CC)CN1CCC2(CC(C(=O)NCc3ccc(F)cc3)=NO2)C1 (centres undefined) the results were Tgondii IFNg inactive.
`CC1(C)NC(=O)N(CC(=O)Nc2ccc(N3CCCCC3)c(C(F)(F)F)c2)C1=O` gave Tgondii IFNg inactive.
For CCOc1ccc(C)cc1-c1csc(NC(=O)c2cc[nH]c(=O)c2)n1 the results were Tgondii IFNg inactive.
CCN1c2cc(C)ccc2-n2cccc2C12CCN(C(=O)Nc1ccc(OC)c(OC)c1)CC2 was read as Tgondii IFNg inactive.
`Cn1cc(CN2CCC(C(O)(c3ccccc3)c3ccccc3)CC2)cn1` gave Tgondii IFNg inactive.
`Cc1c(C)c(C)c(CSCc2n[nH]c(=S)n2-c2ccc(F)cc2)c(C)c1C` gave Tgondii IFNg -86.4.
`Cn1nc(-c2ccccc2)cc1NC(=O)C1CCCCC1` gave Tgondii IFNg inactive.
Screening CCCS(=O)(=O)Nc1ccc(F)c(C(=O)c2c[nH]c3ncc(Cl)cc23)c1F returned Tgondii IFNg inactive.
CC(C)c1cc(CC2(C(=O)NCC3(c4ccccc4F)CCCC3)CCCO2)on1 (centres undefined) was read as Tgondii IFNg inactive.
O=C(NC1CCC1)[C@H]1C[C@@H]2CN(C(=O)Nc3ccc(Cl)cc3)C[C@H]1O2 was read as Tgondii IFNg inactive.
`O=C(CC1=CCCCC1)N1CCc2c(cc(-c3cccc(F)c3)c(=O)n2CCN2CCCCC2)C1` gave Tgondii IFNg inactive.
O=C(NCc1ccco1)/C(=C\C=C\c1ccccc1)NC(=O)c1ccccc1Br was read as Tgondii IFNg inactive.
Screening C=CCNc1ccccc1C(=O)NCc1ncc[nH]1 returned Tgondii IFNg inactive.
